In the library only some 19% were active in any assay of this set; here they are far more common.
IL-1B inflam inh – qHTS for Inhibitors of Inflammasome Signaling: IL-1-beta AlphaLISA Primary Screen. THP-1 LPS/ATP IL-1B secretion, AlphaLISA, 16 h; active compounds read low. activity change, % at 57.5 µM. hit rate 4.7% among 360,000. AID 743279, 2014; in the data active = activity change below about -50%; inconclusive = mostly about -30% to -49%; note: % is set by controls: 0 for no effect and ±100 for the full control effect
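THP-1 cells pretreated 1 hr with compounds (up to 57.5 uM final), then stimulated with LPS (250 ng/mL final) plus ATP (1.25 mM final); secreted IL-1B measured by AlphaLISA after 16 hr, decreased signal indicating inhibition.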
HepG2 tox – qHTS for Inhibitors of TGF-b: Cytotox Counterscreen | Potency, µM (highest dose often 46.1 µM), for inactives: at the top dose activity change, negative = cytotoxicity, most hits filed as cytotoxic | hit rate 0.76% among 410,000 | HepG2 CAGA-GFP viability, ATP luminescence, 18 h; note: potency is the fitted concentration of half-maximal effect
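CellTiter-Glo luminescence gave cytotoxicity after 18 hours at 37 degrees C. The cells were HepG2 CAGA-GFP in 1% FBS DMEM, stimulated with 500 pg/mL TGF-beta after compound addition. %Activity was normalised to no-cell wells (complete cell-killing) and DMSO (no toxicity), and curves were fitted and classified.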
ASM inhibitor – Inhibitors of Secretory Acid Sphingomyelinase (S-ASM): qHTS | Potency, µM (top dose mostly 57.5 µM), for inactives: top-dose activity change, negative = inhibition, actives largely listed as inhibitors | hit rate 0.006% among 340,000 | placental ASM, HMU-PC fluorogenic substrate, 60 min | Sphingomyelin phosphodiesterase (Homo sapiens), P17405 | AID 504937, 2011; note: potency is the fitted concentration of half-maximal effect
Target sequence (P17405 47-631 limits assumed): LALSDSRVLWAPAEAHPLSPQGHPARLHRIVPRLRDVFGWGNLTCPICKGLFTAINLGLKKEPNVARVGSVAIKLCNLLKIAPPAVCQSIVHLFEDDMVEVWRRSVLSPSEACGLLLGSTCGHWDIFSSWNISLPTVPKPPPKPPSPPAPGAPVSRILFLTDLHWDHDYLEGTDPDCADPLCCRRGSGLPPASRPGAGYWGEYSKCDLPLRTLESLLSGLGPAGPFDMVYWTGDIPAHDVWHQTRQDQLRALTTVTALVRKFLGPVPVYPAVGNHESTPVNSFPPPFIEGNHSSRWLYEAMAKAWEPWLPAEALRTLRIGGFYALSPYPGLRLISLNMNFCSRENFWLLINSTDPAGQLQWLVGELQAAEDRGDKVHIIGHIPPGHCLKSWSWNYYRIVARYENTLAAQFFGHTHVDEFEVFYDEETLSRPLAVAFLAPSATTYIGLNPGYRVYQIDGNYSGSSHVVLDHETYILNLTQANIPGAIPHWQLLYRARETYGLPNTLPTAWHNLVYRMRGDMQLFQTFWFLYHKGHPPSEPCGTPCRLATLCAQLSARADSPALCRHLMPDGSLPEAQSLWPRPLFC
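HMU-PC0 cleavage (9 uM final) by human placental ASM, 60 min at 37 °C following 10 min compound exposure at RT; stopped at pH 10, fluorescence Ex 386/Em 447 nm.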
TGFb SMAD3 inh – qHTS for Inhibitors of TGF-b | hit rate 1.2% among 410,000 | Potency, µM (titrated, usually from 46.1 µM), without a hit: at the highest dose activity, negative = inhibition, actives largely listed as inhibitors | AID 588855, 2011 | HepG2 CAGA-GFP TGF-b/SMAD3 reporter, GFP fluorescence, 18 h; TGF-beta stimulated, 500 pg/mL final; note: potency is the fitted concentration of half-maximal effect; % is set by controls: 0 for no effect and ±100 for the full control effect; nearly all actives have a fitted effect of over 65% in size
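Using HEPG2 CAGA-GFP reporter cells at 1000 cells/well, we pinned test compounds, stimulated with recombinant TGF-beta (500 pg/mL final) and measured total well GFP after 18 h.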
DT40 TDP1 CPT – qHTS for Inhibitors of human tyrosyl-DNA phosphodiesterase 1 (TDP1): qHTS in cells in presence of CPT; chicken DT40 Tdp1-/-;hTDP1 cells + 20 nM CPT, ATP luminescence, 48 h; Potency, µM (doses to about 46.2 µM), inactives show at the top dose activity change, negative = growth inhibition, most hits filed as inhibitors; hit rate 12% among 420,000; AID 686979, 2013; note: potency is the fitted concentration of half-maximal effect; % is set by controls: 0 for no effect and ±100 for the full control effect; nearly all actives have a fitted effect of over 55% in size
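Chicken DT40 Tdp1-/- cells stably complemented with human TDP1 were seeded at 400 cells/well in medium containing 20 nM camptothecin, exposed to pin-transferred compounds, and grown at 37 °C for at least 48 hr. Viability was read as ATP luminescence.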
DT40 TDP1 no CPT – qHTS for Inhibitors of human tyrosyl-DNA phosphodiesterase 1 (TDP1): qHTS in cells in absence of CPT; hit rate 15% among 420,000; Potency, µM (highest dose often 46.2 µM), for inactives: top-dose activity change, negative = growth inhibition, most hits filed as inhibitors; AID 686978, 2013; DT40 Tdp1-/- hTDP1 cells, no CPT, ATP luminescence, 48 h; note: potency is the fitted concentration of half-maximal effect; % is set by controls: 0 for no effect and ±100 for the full control effect; nearly all actives have a fitted effect of over 55% in size
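Camptothecin absent (DMSO only). Human TDP1-complemented DT40 knockout cells, 400 cells/well, 37 °C for minimum 48 hr; ATP measured via CellTiter-Glo, 30 min dark incubation, luminescence.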
Active calls of the source: *; i = inactive; ? = inconclusive; . = not tested or not shown. Unless noted, calls come from the whole dose curve; as a rule, active = well fitted curve in the direction sought with a large enough effect; inconclusive = small, poorly fitted or top-dose-only effect, or another doubt; inactive = no such curve, though single readings can be large; an effect the other way counts as inactive or inconclusive.

SMILES	IL-1B inflam inh	HepG2 tox	ASM inhibitor	TGFb SMAD3 inh	DT40 TDP1 CPT	DT40 TDP1 no CPT
C=CC[C@]12C[C@@H](OC)C(=O)C=C1O[C@@H](c1ccc(OC)c(OC)c1)[C@H]2C	3	-3%	0%	-2%	18µM*	?
CCOc1ccc(-n2c(-c3ccccc3)c(C)n3c4c(=O)n(C)c(=O)n(C)c4nc23)cc1	.	2%	.	23%	.	.
COc1ccc(CNC(=O)CCC2N=C3c4ccccc4N=C(SCc4ccc(F)cc4)N3C2=O)cc1 (stereo not given)	.	-27%	.	?	?	23µM*
CC1(C)CC(=O)C(C=Nc2cccnc2)=C(O)C1	-2	-12%	0%	-3%	-13%	-14%
COc1cccc(CN2CCN(Cc3[nH]c4ccccc4c3C)CC2CCO)c1 (stereo not given)	-78*	-41%	0%	-27%	?	?
CCOC(=O)C1(Cc2cccc(OC)c2)CCCN(C(=O)c2cc(C)on2)C1 (stereo not given)	-16	5%	2%	1%	?	-34%
CC(=O)c1c(C)[nH]c(C(=O)OCC(=O)Nc2ccc(Cl)cc2[N+](=O)[O-])c1C	28	-43%	-3%	-15%	3.7µM*	1.8µM*
COc1ccc2c(c1)C(=O)Cc1ccccc1O2	-11	-36%	-1%	-5%	-9%	21µM*
Cc1ccc(Nc2cc(C)nc3nncn23)c(C)c1	.	-16%	.	?	?	?
Cn1c(=O)[nH]c(=O)c2c1nc(N1CCCC1)n2CC(O)COc1ccccc1 (stereo not given)	19	-8%	2%	-4%	-15%	-14%
Cc1cccc(S(=O)(=O)Nc2ccc(-c3nc4ccc(C)cc4s3)cc2)c1	-12	-62%	i	13µM*	?	29µM*
Cc1cc(C(=O)Nc2cccc(-c3nc(CNC(=O)c4ccccc4C(F)(F)F)c(C)o3)c2)c(C)o1	.	.	.	.	?	21µM*
O=C(Nc1nc2ccccc2s1)c1cccc(S(=O)(=O)N2CCc3ccccc32)c1	25	-14%	-4%	?	-23%	10µM*
CCCC(=O)Nc1ccc(-c2nc3ncccc3o2)cc1	-26	-6%	-4%	-5%	2%	-11%
CCOC(=O)C(=O)Nc1cc(C(=O)OC)cc(C(=O)OC)c1	-12	-4%	0%	-10%	1%	4%
CC(C)[C@@H]1CC[C@@H](C)CC1=O	.	.	.	.	-15%	-17%
Cc1cccc(C(=O)N2CCC(=O)N([C@H](COCc3ccc(Cl)cc3)Cc3ccccc3)CC2)c1	-12	.	.	.	?	?
COc1ccc(OC)c(NC(=O)CCc2c(C)nc3c(c(C)nn3C(C)(C)C)c2C)c1	.	7%	.	-3%	?	16µM*
Cc1cc(C)nc(SCC(=O)Nc2ncc(Cc3cccc(Cl)c3Cl)s2)n1	8	-1%	-1%	-5%	23µM*	18µM*
CC(=O)c1ccc(N=C2C(=O)Nc3ccccc32)cc1	-8	3%	-1%	-11%	?	13µM*
Cc1cc(=O)n2[nH]c(C)c(-c3ccc(Cl)cc3)c2n1	1	-17%	0%	-28%	23µM*	?
